Screening results: PubChem BioAssay, National Center for Advancing Translational Sciences (NCATS)
Nrf2 inh = Nrf2 qHTS screen for inhibitors; AID 504444, 2011; Potency, µM (top dose mostly 46 µM), actives largely listed as inhibitors; hit rate 2.1% among 360,000; A549 ARE-Fluc reporter, luciferase luminescence, 18-24 h; further: nearly all actives have a fitted effect of over 60% in size
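In this cell-based qHTS, ARE-driven firefly luciferase in A549 cells reports Nrf2 activity; the luminescent signal after BugLite lysis is the measured value, with a prior CellTiter-Fluor read for cell health.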
A549 viability = Nrf2 qHTS screen for inhibitors: counterscreen for cytotoxicity | hit rate 0.16% among 390,000 | AID 504648, 2011 | A549 ARE-Fluc cells, CellTiter-Fluor viability, 18-24 h | Potency, µM (series often up to 46 µM), actives largely listed as inhibitors
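A549 ARE_Fluc cells in 5% FBS OPTI-MEM were exposed to compounds in concentration-response for 18-24 h at 37 deg C. Viability was read by CellTiter-Fluor fluorescence (Ex 405/Em 525) after 30 min, before the luciferase read.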
Pin1 inh = qHTS Assay to Find Inhibitors of Pin1; Potency, µM (top dose mostly 115 µM), most hits filed as inhibitors; Pin1 FP peptide displacement, HiFluor488, 10 min; Peptidyl-prolyl cis-trans isomerase NIMA-interacting 1 (Homo sapiens), Q13526; hit rate 0.009% among 390,000; AID 504891, 2011; active means well fitted inhibition curve with a large enough effect in the polarisation, with a control signal flat, not every such curve was filed as active; inconclusive means small, poorly fitted or top-dose-only effect, or effect the other way, or a change in a side signal; inactive means no such curve, though single readings can be large or run the other way; the % refers to the polarisation
Target sequence (Q13526 whole entry, looked up): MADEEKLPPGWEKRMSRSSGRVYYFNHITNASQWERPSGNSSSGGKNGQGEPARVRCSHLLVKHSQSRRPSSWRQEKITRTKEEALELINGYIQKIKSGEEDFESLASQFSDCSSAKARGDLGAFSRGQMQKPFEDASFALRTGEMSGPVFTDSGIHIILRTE
Nrf2 ARE act = qHTS of Nrf2 Activators; hit rate 0.31% among 410,000; AID 624171, 2012; Potency, µM (doses to about 46.1 µM), hits mostly activators; AREc32 ARE-luciferase reporter (MCF7-derived line), luminescence, 24 h; further: nearly all actives have a fitted effect of over 65% in size
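Quantitative high-throughput format: AREc32 reporter cells, 1000 per well, received compound by pin transfer and were incubated 24 hr at 37 deg C, 5% CO2, before Steady-Glo luminescence detection.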
Each line names hits and unclear results; the compound was inactive in the other large screens; ! = not active in a repeat. Rows were chosen to be rich in hits. Some 2.2% of all compounds tested hit in one or more screens of this group. Unless noted, the call rests on the fitted dose curve; in most records, active means well fitted curve in the direction sought with a large enough effect; inconclusive means small, poorly fitted or top-dose-only effect, or another doubt; inactive means no such curve, though single readings can be large; an effect the other way counts as inactive or inconclusive.

CC(=O)N1CCCc2cc(S(=O)(=O)N3CCCC(C(=O)NCc4ccc(C)cc4)C3)ccc21 (stereo not given)	Nrf2 inh 5.8µM
O=C1COc2ccc(S(=O)(=O)N3CCc4ccccc43)cc2N1	none
O=C(CSc1nnc(NC(=O)c2ccccc2)s1)NCc1ccco1	Nrf2 ARE act 4.47µM
Cc1nc2cc(-c3cccc(F)c3)nn2c(C)c1CCC(=O)NC(C)CCc1ccco1 (stereo not given)	Nrf2 inh 0.82µM
Cc1nc(Cl)c(C(=O)NCc2ccccc2)c(C)c1Cl	Nrf2 inh inconclusive
Cc1ccc2c(c1C)NC(C(=O)O)C1CC=CC21 (stereo not given)	Pin1 inh 7.6µM
CC1(c2nnc(-c3ccc(Cl)cc3)o2)CC(c2ccc([N+](=O)[O-])cc2)=NO1 (stereo not given)	none
CCc1cccc(C)c1NC(=O)C(NS(=O)(=O)c1ccc2c(c1)CCC(=O)N2)c1ccccc1 (stereo not given)	none
C=CCNC(=S)N/N=C(\C)c1ccccn1	Nrf2 inh 0.58µM, A549 viability inconclusive, Nrf2 ARE act inconclusive
COc1cccc(NC(=O)Nc2nc(-c3ccc(OC)c(OC)c3)cs2)c1	Nrf2 inh 7.31µM, A549 viability 16.4µM
Cc1ccc(C(=O)Nc2ccc(S(=O)(=O)N3CCc4ccccc43)cc2)o1	Nrf2 inh 21µM
Cc1cc(SCC(=O)N/N=C/c2ccc(O)cc2O)c(C)cc1Br	Nrf2 inh 15µM
N#C/C(=C\c1ccccn1)c1ccccn1	Nrf2 inh inconclusive, Nrf2 ARE act 22µM
O=c1[nH]c(CN2CCN(S(=O)(=O)/C=C/c3ccccc3)CC2)nc2cc(Cl)ccc12	Nrf2 inh 16.4µM
CCCOc1nc2c(c(=O)n(C)c(=O)n2C)n1Cc1cccc2ccccc12	Nrf2 inh 18µM
COCCCNc1oc(-c2ccc(COc3ccc(Cl)cc3)o2)nc1C#N	Nrf2 inh 23µM
Cc1ccc(N/C=C/C(=O)c2ccccc2)cc1Br	Nrf2 inh inconclusive, Nrf2 ARE act 11.2µM
Cn1c(N2CCN(S(=O)(=O)c3ccc(F)cc3)CC2)nc2ccccc21	Nrf2 inh inconclusive
CCc1ccc2oc(-c3cc(NC(=O)c4cc(OC)c(OC)c(OC)c4)ccc3O)nc2c1	none
CCOC(=O)c1c(C)[nH]c(C)c1C(=O)CSc1nc2ccccc2c(=O)n1-c1ccccc1C	Nrf2 inh inconclusive, A549 viability inconclusive
N#CC(c1ccc(Cl)cc1)c1ccc2c(C(F)(F)F)cc(C(F)(F)F)nc2n1 (stereo not given)	Nrf2 inh 1.46µM, A549 viability 5.8µM
Cc1cccc(CSc2cccc3cccnc23)c1	Nrf2 ARE act 22.4µM
N#Cc1nc(N(c2ccccc2)c2ccccc2)nc(-n2cccc2)n1	none (no result: Nrf2 ARE act)
CCC(C(=O)NCCCN(CC)CC)n1ncn2c(cc3occc32)c1=O (stereo not given)	none
COc1ccc(C(=O)O/N=C(/C)c2cccs2)cc1	Nrf2 ARE act 18µM (no result: Nrf2 inh)
COc1ccc(-c2noc(C3CCCN(C(=O)CCc4ccccc4)C3)n2)cc1 (stereo not given)	Nrf2 inh inconclusive
COc1ccc2[nH]c3c(c2c1)CCN1C(=O)C(CC(=O)NCCC2=CCCCC2)C[C@H](C(=O)N2CCCCC2)[C@@]31CCc1ccccc1 (stereo not given in full)	Nrf2 inh 18.4µM
CSc1ccc(C2NN=C(c3ccccc3)S2)cc1 (stereo not given)	Nrf2 inh inconclusive, Nrf2 ARE act 5µM
O=C(Nc1ccc2c(c1)OCO2)C1CCN(S(=O)(=O)c2ccc3c(c2)OCCO3)CC1	Nrf2 inh inconclusive, Pin1 inh inconclusive
Cc1ccc(Cl)cc1N1CCN(Cc2nnc(-c3ccc4c(c3)OCO4)o2)CC1	Nrf2 inh 21µM
COc1cc(/C=N/N=C2/C(=O)Nc3ccccc32)cc(OC)c1O	Nrf2 ARE act 11.2µM
COc1cccc(CNc2nc(Cl)nc3nc[nH]c23)c1	Nrf2 inh inconclusive (no result: Nrf2 ARE act)
COc1ccc2c(c1)cc1c(=O)n(CC(=O)NCCCc3ccccc3)nc(C)n12	Pin1 inh inconclusive
O=C(CN1C(=O)CCc2cc(Br)ccc21)Nc1ccc(OC(F)(F)F)cc1	none (no result: Nrf2 inh)
Cc1ccc2nc(-c3ccc(NC(=O)COC(=O)c4ccco4)cc3)sc2c1	Nrf2 inh 6.5µM
COc1cc(/C=C(\C#N)c2ccccn2)cc(OC)c1O	Pin1 inh inconclusive, Nrf2 ARE act 13µM
Cc1ccc(C)c(CNC(=O)c2ccc3c(c2)nc2n3CCCCC2)c1	none (no result: Nrf2 inh)
CNC(=O)C1(C(F)(F)F)C/C(=C\Cc2ccccc2)CCCO1 (stereo not given)	none (no result: Nrf2 ARE act)
O=C(NC1CC(=O)N(c2ccc(F)cc2)C1)C1CCCC1 (stereo not given)	none (no result: Nrf2 inh)
COc1ccc(C(=O)Cn2nnc(-c3ccccc3NC(=O)c3ccco3)n2)cc1	Nrf2 inh 18µM, A549 viability inconclusive
CC(C)CC(=O)/C=C/n1c(=S)oc2ccccc21	Nrf2 ARE act 11µM
CS(=O)(=O)Nc1ccc(C(=O)Nc2cccc([N+](=O)[O-])c2)cc1	Nrf2 ARE act 6.31µM
CC1CCN(CC(CS(=O)(=O)c2ccc([N+](=O)[O-])cc2)N2CCC(C)CC2)CC1 (stereo not given)	Nrf2 inh 23.1µM, A549 viability inconclusive
O=C(CNC(=O)c1ccccc1Cl)OC(C(=O)Nc1cc(C(F)(F)F)ccc1Cl)c1ccccc1 (stereo not given)	none (no result: Nrf2 ARE act)
CN1CCN(S(=O)(=O)c2cccc(C(=O)Nc3ccccc3N3CCCC3)c2)CC1	none
COc1cccc(CN(C)C(=O)c2[nH]c(C)c(C(C)=O)c2C)c1OC	Nrf2 inh 23µM
COc1ccc(S(=O)(=O)N(C)c2ccc(C(=O)N3CCCCC3)cc2)cc1OC	Nrf2 inh 11.6µM
Cc1cccc(C)c1Nc1c(-c2ccccc2Cl)nc2cnccn12	none
Fc1ccccc1N1CCN(c2ncnc3c2nc2n3CCCC2)CC1	Nrf2 inh 20.6µM
Cc1ccc(C)c(N2CCN(C(=O)Cn3c(-c4cccs4)cc4ccccc43)CC2)c1	none
CCCn1c(CN2CCN(c3cccc(Cl)c3)CC2)nc2c1c(=O)n(C)c(=O)n2C	Nrf2 inh 18.4µM, Pin1 inh inconclusive
O=C(NCc1ccc(F)cc1)n1cc(P(=S)(c2ccccc2)c2ccccc2)c2ccccc21	none (no result: Nrf2 ARE act)
O=C(CCn1ccc2cc(S(=O)(=O)N3CCCC3)ccc21)NCc1cccc(Br)c1	none
CC1CC=CC2C1C(=O)N(Cc1ccccc1)C2c1ccoc1 (stereo not given)	none (no result: Nrf2 ARE act)
COc1ccc(/C=N/NC(=O)c2ccn[nH]2)cc1Cn1nc(C)c([N+](=O)[O-])c1C	Nrf2 inh inconclusive
Cc1cc(C)c2c(CC(=O)Nc3nnc(C(C)C)s3)coc2c1	none
Cc1ccc2ccc3c(c2n1)NS(=O)(=O)c1ccc(C(F)(F)F)cc1-3	Nrf2 inh 8.2µM, A549 viability 7.31µM (no result: Nrf2 ARE act)
